Bioassay records: PubChem, National Center for Advancing Translational Sciences (NCATS)
Marburg entry inh = inhibitors of Marburg virus binding or cell entry | AID 540276 | hit rate 1.8% among 300,000 | Marburg virus pseudotyped entry inhibition, cell reporter | Potency, µM (highest dose often 37.8 µM), for the others: at the top dose activity change, negative = inhibition, hits mostly inhibitors; calls by dose curve; tested in HEK293 cells
LASV entry inh = blocks Lassa virus binding to or entry into cells | Lassa virus pseudotype entry inhibition, cell reporter | Potency, µM (highest dose often 37.9 µM), for inactives: at the highest dose activity change, negative = inhibition, most hits filed as inhibitors | hit rate 1.2% among 300,000; calls by dose curve; tested in HEK293 cells; further: nearly all actives have a fitted effect of over 50% in size
Vaccinia Venus = vaccinia inhibition (Venus reporter); Vaccinia virus Venus reporter expression, fluorescence; Potency, µM (series often up to 36.5 µM), for inactives: top-dose activity change, negative = inhibition, usual class: inhibitors; hit rate 0.46% among 330,000; calls by dose curve; tested in A549 cells; further: nearly all actives have a fitted effect of over 30% in size
HCV inh = HCV inhibition. Huh7.5.1 HCVcc-Cre infection, luciferase reporter, 44 h. Potency, µM (doses to about 41.8 µM), for inactives: top-dose activity change, negative = inhibition, usual class: inhibitors. hit rate 3.4% among 340,000. AID 651820; active means well fitted inhibition curve with a large enough effect; inconclusive means small, poorly fitted or top-dose-only effect, or another doubt; inactive means no such curve, though single readings can be large or run the other way
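A cell-based infection assay in which seeded cells (1,000 per well) receive test compound after 4 h, are inoculated with HCVcc-Cre at approximately 0.5 moi, and are incubated 44 h before luminescence detection.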
Vaccinia mCherry = vaccinia inhibition (mCherry reporter); Vaccinia virus mCherry reporter infection, fluorescence; Potency, µM (highest dose often 36.5 µM), for inactives: top-dose activity change, negative = inhibition, actives largely listed as inhibitors; hit rate 0.63% among 310,000; calls by dose curve; tested in A549 cells; further: nearly all actives have a fitted effect of over 35% in size
* hit, by the source's call; i = inactive; u = inconclusive; x = no result shown; ! = a repeat was not active; [ ] = dose if it differs, or a comment. An excerpt weighted towards active compounds, which were near 4.6% of everything screened. On the % scale 0 is the no-effect control and ±100 the full control effect; potency means the concentration at half of the fitted maximal effect.

SMILES	Marburg entry inh	LASV entry inh	Vaccinia Venus	HCV inh	Vaccinia mCherry
CN(C)CCC=C1c2ccccc2C=Cc2ccccc21	6.5µM*	8.2µM*	-16%	32µM*	-9%
COc1ccccc1CC(=O)Nc1ccc2c(c1)OC1(CCCC1)O2	u	-22%[46.1 µM]	-16%	13µM*	u
COc1ccc2c(CC(=O)Nc3ccc(OC)c(S(=O)(=O)N4CCOCC4)c3)coc2c1	2%	-1%	-12%	-22%	i
COc1ccc(NC(=O)c2oc3ccccc3c2NC(=O)C23CC4CC(CC(C4)C2)C3)cc1	u	2%[46.1 µM]	-5%	x	-10%
O=C(N/N=C/c1cc([N+](=O)[O-])ccc1Cl)c1cc(-c2ccccc2)nc2ccccc12	x	x	x	-5%	x
COc1ccc(Cl)cc1NC(=O)C(C)N(C)Cc1ccc(C(F)(F)F)cc1 (configuration not stated)	u	-10%	-16%	14µM*	i
O=c1cc(N2CCOCC2)oc2c(-c3ccccc3)cccc12	0.32µM*!	-18%	u	x	-23%
Cc1ccc(NC(=O)CSc2nnc3c(n2)[nH]c2ccccc23)cc1	2%[46.1 µM]	2%[46.1 µM]	0%	13%	-2%
CCCNC(=O)CNC(=O)c1ccccc1OCC(=O)Nc1ccc(Br)cc1	x	x	-14%	x	-11%
Nc1ccc(CCNc2ncnc3c2ncn3[C@@H]2O[C@@H](CO)[C@H](O)[C@@H]2O)cc1	-6%	x	x	x	x
CN(Cc1ccccc1)C(=O)c1ccc(NC(=O)Cc2ccc(NC(=O)C3CCN(S(=O)(=O)c4cccc([N+](=O)[O-])c4)CC3)cc2)cc1	x	x	-13%	13µM*	u
Cc1nc2c3cccnc3nn2c(C)c1CCC(=O)NCc1ccccc1	14%[46.1 µM]	1%[46.1 µM]	-10%	x	-10%
Cc1cc(/C=C2\SC(=S)N(C)C2=O)c(C)n1-c1ccccc1O	u	u	3%	7.1µM*	u
CCOC(=O)c1ccc(NS(=O)(=O)c2c(N)n(C)c(=O)n(C)c2=O)cc1	x	x	u	10µM*	-8%
CN(C)CC/C=C1\c2cc(Cl)ccc2Sc2cc(F)c(F)cc21	x	x	x	11µM*	x
COc1ccc(OC)c(NC(=O)N2CCC(CN3CCCCC3)CC2)c1	x	13%[46.1 µM]	-1%	x	-3%
CCOC(=O)c1c(-c2ccc(F)cc2)csc1NC(=O)CCN1CCOCC1	10%	-25%	-15%	5%	-9%
CC1=NNC(=O)/C1=C\c1cn(-c2ccccc2)nc1-c1ccccc1	4µM*	u	10µM*	11µM*	10µM*
Cc1noc(C)c1CCC(=O)N1CCOc2ccc(CN3CCN(c4ccccn4)CC3)cc2C1	x	x	-24%	x	u
Cc1ccc(Nc2nc(N)c([N+](=O)[O-])c(N3CCC(C)CC3)n2)cc1C	14µM*	-1%	-6%	u	-4%
Clc1ccccc1-c1nn2c(-c3ccncc3)nnc2s1	7.3µM*	u	-26%	u	-21%
O=C1/C(=C\c2cccc(O)c2O)SC(=S)N1Cc1ccccc1	u	u	34%	25µM*	-15%
COc1ccc(C(O)C(CN2CCOCC2)c2ccccc2)cc1F (configuration not stated)	6%	-2%	x	0%	x
CN(C)CCNc1ccc2ncn3c4ccc(O)cc4c(=O)c1c23	u	u	1.1µM*	u	0.79µM*
COCC1CCCN(Cc2cn(Cc3ccccc3)nc2-c2cc3ccccc3o2)C1 (configuration not stated)	2.5µM*	u	-25%	u	-21%
SMILES	Marburg entry inh	LASV entry inh	Vaccinia Venus	HCV inh	Vaccinia mCherry
CC(C)C[C@H]1CNC(=S)N1C[C@H]1CCCN1C[C@H](Cc1ccccc1)N1C[C@H](Cc2ccc(O)cc2)N(CC2CCCCC2)C1=S	x	x	-21%	x	-10%
COc1ccccc1/C=C/CN1CCCC(CO)(Cc2cccc(Cl)c2)C1 (configuration not stated)	13µM*	14µM*	4%	u	-8%
O=C(N/N=C/c1cn(Cc2ccccc2)c2ccccc12)c1cccnc1	4.5µM*	u	-23%	u	-18%
CCc1cc(Cn2nc(-c3ccccc3)cc2C(=O)NCc2cccc(Br)c2)on1	x	x	-23%	3.2µM*	-7%
CC1=C(C(=O)OCc2ccc3c(c2)OCO3)C(c2ccc(Cl)cc2)NC(=O)N1 (configuration not stated)	2.1µM*	u	u	u	u
CSc1nc2ccc(NC(=O)c3ccccn3)cc2s1	u	2µM*	-21%	-3%	-4%
CC(=O)Nc1ccc(S(=O)(=O)Nc2cccc(-c3ccc(N4CCCCCC4)nn3)c2)cc1	x	-24%[46.1 µM]	-2%	x	-14%
Cc1cccc2cc(CN(Cc3cccs3)Cc3nnnn3Cc3ccccc3)c(=O)[nH]c12	16µM*	u	u	10µM*	-30%
COc1cccc(-c2cc3nc4c(c(N5CCC6(CC5)OCCO6)n3n2)CCC4)c1	x	x	x	16µM*	x
COc1ccc(Cl)cc1NC(=O)CC(C)c1ccccc1 (configuration not stated)	0%	0%	-20%	8.9µM*	x
COC(=O)/C(C)=C\CC12OC(C)(C)C3CC(C=C4C(=O)c5c(OC)c6c(c(CC=C(C)C)c5OC431)OC(C)(CCC=C(C)C)C=C6)C2=O (configuration not stated)	x	x	u	x	13µM*
Cc1coc2c1C(=O)C(=O)c1c-2ccc2c1CCCC2(C)C	x	x	11µM*!	u	10µM*!
CCc1ccccc1NC(=O)C1CCCN(S(=O)(=O)c2ccc3[nH]c(=O)ccc3c2)C1 (configuration not stated)	x	3%[46.1 µM]	-9%	x	-14%
Cc1ncc(CO)c2c1Oc1nc(-c3ccccc3Cl)nc(SCc3ccccc3F)c1C2	x	3%[46.1 µM]	u	x	u
CCn1cc([N+](=O)[O-])c(C(=O)N2N=C(c3ccc4ccccc4c3)CC2c2cc(Br)ccc2O)n1 (configuration not stated)	u	u	u	u	14µM*
CCOC(=O)c1c(NC(=O)c2cccnc2)sc(C)c1C	-17%	-12%	0%	10µM*	-9%
Cc1cccc(C(=O)N/N=C/c2ccc[nH]2)c1	3%	10%	-20%	u	-11%
c1ccc(COc2ncnc3c2ncn3CCCN2CCN(Cc3cccc4ccccc34)CC2)cc1	x	x	11µM*	x	10µM*
CCC(COC)NCc1cn(-c2ccc(OC)cc2)nc1-c1cccc(F)c1 (configuration not stated)	10µM*	u	-12%	-4%	-20%
NC(=O)c1sc2nc(N3CCCCC3)c3c(c2c1N)CCCC3	u	-7%	x	-8%	x
NC(Cc1cc(I)c(Oc2cc(I)c(O)c(I)c2)c(I)c1)C(=O)O (configuration not stated)	x	x	-10%	x	-17%
COc1ccccc1CNC(=O)CN(c1ccccc1OC)S(C)(=O)=O	x	-4%[46.1 µM]	-13%	x	-14%
O=c1c(O)c(-c2cc(O)c(O)c(O)c2)oc2cc(O)cc(O)c12	22µM*	u	-14%	-19%	-11%
CC12C=C(C=CCCc3ccco3)C(C)(C1)C(CCc1ccco1)CC2=O (configuration not stated)	-6%[14.2 µM]	x	x	x	x
Clc1ccc(-c2nc(-c3ccncc3)no2)c(Cl)c1	x	x	x	10%	x
